# Shown are actives, neighbours in structure and some others; about 22% of the full set was active somewhere.
# CYP2C19 activ: human CYP2C19 activators, primary screen, biochemical, luminescence; Cytochrome P450 2C19 (Homo sapiens), P33261; recombinant CYP2C19, luciferin-H EGE luminescence; stronger effect = higher value; 0 = fully inhibited enzyme, 1 = untreated enzyme; activation factor at 5 µM; 96,000 tested, under 10 active; AID 1025, 2008;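 active means activation factor of at least 2 at 5 µM in the primary screen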;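 further: 0 = wells with 2.5 mM tranylcypromine and 1 = vehicle-only wells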
# CYP2C9 inh: blockers of cytochrome P450 2C9 activity – biochemical, luminescence, ADME assay, primary screen; P11712; CYP2C9 Supersomes, luciferin-H conversion; inhibition, % at 5 µM; actives 20% (n = 96,000); AID 777, 2007;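 active means blocking of liver enzyme CYP2C9 beyond about 50% at 5 µM, limit read from the data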
# Target sequence (P11712 whole entry, looked up): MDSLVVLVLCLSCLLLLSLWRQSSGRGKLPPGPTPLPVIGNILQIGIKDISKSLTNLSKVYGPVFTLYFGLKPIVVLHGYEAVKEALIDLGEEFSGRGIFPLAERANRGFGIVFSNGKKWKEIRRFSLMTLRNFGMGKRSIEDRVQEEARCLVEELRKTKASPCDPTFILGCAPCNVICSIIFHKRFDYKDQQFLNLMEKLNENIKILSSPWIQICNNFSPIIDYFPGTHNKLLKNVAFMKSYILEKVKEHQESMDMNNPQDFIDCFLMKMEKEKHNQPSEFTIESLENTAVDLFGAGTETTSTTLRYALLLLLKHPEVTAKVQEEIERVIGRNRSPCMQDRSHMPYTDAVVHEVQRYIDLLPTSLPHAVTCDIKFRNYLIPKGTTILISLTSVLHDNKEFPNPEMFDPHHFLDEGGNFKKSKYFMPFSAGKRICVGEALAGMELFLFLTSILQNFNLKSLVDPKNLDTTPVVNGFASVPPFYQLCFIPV
# E-sel TNF inh: E-selectin induction blockers in HUVEC – imaging, immunofluorescence, high content, primary screen; HUVEC TNFa-induced E-selectin immunofluorescence; inhibition, % at 2 µM; actives 0.71% (n = 120,000); AID 1246, 2008;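 active means inhibition above the batch mean plus 3 SD, and confirmed as a hit on visual image review, cut at about 43% in these data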;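 further: 0% = TNF-stimulated DMSO wells and 100% = unstimulated control wells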
# CYP2C19 inhib: blockers of cytochrome P450 2C19 activity – biochemical, luminescence, ADME assay, primary screen; P33261; CYP2C19 Supersomes, luciferin-H EGE luminescence, 30 min; inhibition, % at 5 µM; actives 21% (n = 96,000);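 active means CYP2C19 inhibition above a set limit at 5 µM in the primary screen, cut at about 50% in these data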;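 further: plate controls were negative control wells for no effect and 2.5 mM tranylcypromine positive control for full effect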
# cytoskel mod: modifiers of F-actin cytoskeleton organization, primary screen, imaging, HUVEC, phalloidin staining, high-content imaging | inhibition, % at 2 µM | actives 0.18% (n = 91,000) | HUVEC TNFa F-actin phalloidin imaging;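 active means inhibition above the batch mean plus 3 SD and confirmed as a hit by visual image inspection, cut at about 30% in these data, passing the limit was not always enough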
# CYP2C9 act: human CYP2C9 activators, primary screen, biochemical, luminescence; Cytochrome P450 2C9 (Homo sapiens), P11712; recombinant CYP2C9, luciferin-H conversion; stronger effect = higher value; factor 1 = untreated enzyme, 0 = blocked; activation factor at 5 µM; actives 1.4% (n = 96,000); AID 1024, 2008;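 active means activation factor of 2 or more for CYP2C9 at a 5 µM dose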;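 further: 0 = sulfaphenazole-blocked wells and 1 = vehicle-only wells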
# * hit, by the source's call; nt = no result given.
SMILES,CYP2C19 activ,CYP2C9 inh,E-sel TNF inh,CYP2C19 inhib,cytoskel mod,CYP2C9 act
O=C(NCc1cccnc1)C(=O)N/N=C/c1ccccc1[N+](=O)[O-],nt,nt,-43,nt,nt,nt
COc1ccc(C(=O)C(OC(=O)c2ccccc2)c2ccccc2)cc1 (stereo not given),0.4,70*,35,59*,-11,0.3
Cc1ccc(OCc2nnc(SCc3cc(=O)[nH]c4ccccc34)n2-c2ccccc2)cc1,nt,nt,2,nt,nt,nt
Cc1cc(C)cc(NC(=O)CSc2nnc(-c3ccccc3Br)o2)c1,0.6,37,nt,39,-10,0.6
CCOC(=O)c1c(C)n(OC)c2ccc3c(no[n+]3[O-])c12,0.5,43,11,46,5,0.6
O=C(c1ccc(Br)o1)N1CCCc2ccccc21,nt,nt,-4,nt,4,nt
Cc1ccc(NC(=O)Cn2c(/C=C/c3ccccc3)nc3ccccc32)cc1C,0.2,100*,18,85*,-2,0
CCc1ccccc1NC(=O)Cn1nnc(C(=O)NCc2cccs2)c1N,nt,nt,2,nt,nt,nt
O=C(c1cc(-c2cccs2)nc2ccccc12)N1CCN(S(=O)(=O)c2cccc(F)c2)CC1,1,69*,8,0,4,0.3
Cn1c(=O)c2c(ncn2CC(N)=O)n(C)c1=O,1.1,-17,47,-5,-44,1.2
CCn1c2ccccc2c2cc(NC(=O)N3CCOCC3)ccc21,0.5,-43,-20,52*,-16,1.4
CS(=O)(=O)N(CC(=O)NCCSC1CCCCC1)c1cccc(F)c1,nt,nt,-9,nt,nt,nt
O=C(NCCc1ccc(Cl)cc1)c1cccs1,nt,nt,-23,nt,nt,nt
C#CCNc1cc(-c2ccccc2)nc2ncnn12,nt,nt,2,nt,nt,nt
CCNC(=S)NNC(=O)Nc1ccccc1,0.8,-12,2,18,2,1.1
CC(=O)NC(Cc1c[nH]c2ccccc12)C(=O)N1CCc2ccccc2C1 (stereo not given),0.2,47,nt,75*,-11,0.5
CC(C)C(=O)Nc1c(-c2cccs2)c(=O)c2ccccc2n1C,1,-14,2,-1,-8,1.1
CCN(CC)S(=O)(=O)c1cccc(C(=O)OCC(=O)C23CC4CC(CC(C4)C2)C3)c1,1,74*,4,-2,-11,0.3
CC(C)(C)C1CCc2c(C(=O)NNC(=O)CCC(=O)O)csc2C1 (stereo not given),nt,nt,11,nt,nt,nt
O=C(CCn1c(=O)c2ccccc2n(Cc2cccnc2)c1=O)NCc1ccc2c(c1)OCO2,0.2,69*,-1,77*,4,0.3
CC(=O)N1CCN=C1SCc1c(F)cccc1Cl,0.8,-11,nt,20,-6,1.1
NNC(=O)c1ccc([N+](=O)[O-])c(CS(=O)(=O)c2ccc(Cl)cc2)c1,0.3,33,-7,75*,-4,0.7
Cn1c(=O)c2c(ncn2CC(=O)OCC(=O)Nc2ccccc2Cl)n(C)c1=O,nt,nt,-9,nt,nt,nt
C=CCc1ccc(OCCn2cccc2C=O)c(OC)c1,0.3,39,-8,70*,11,0.6
Cc1cc(N(CC(=O)O)S(C)(=O)=O)ccc1Br,0.8,-13,-15,16,0,1.1
C=CCNC(=O)c1ccc(N(C)S(=O)(=O)c2ccc(OC)cc2)cc1,0.3,86*,0,73*,-18,0.1
COc1cccc(CCNc2ccc(N3C(=O)CC(C)C3=O)cc2[N+](=O)[O-])c1 (stereo not given),nt,nt,31,nt,nt,nt
COc1ccccc1OCCCCOc1ccccc1F,0.7,-24,-32,35,31,1.2
O=c1c(Cl)nc2cc(Cl)ccc2n1CCNc1ncc(C(F)(F)F)cc1Cl,0.3,47,10,73*,-16,0.5
CCc1nnc(NC2=NCCC2)s1,1,-15,nt,2,-33,1.1

# Screens (PubChem)
